Screening data (PubChem BioAssay)
Shown are actives, neighbours in structure and some others; about 8% of the full set was active somewhere.
SW480 rerep: induces DNA re-replication in SW480 colon adenocarcinoma cells. SW480 DNA re-replication, Hoechst DNA content imaging, 48 h. Potency, µM (titrated, usually from 46.1 µM), actives largely listed as activators. hit rate 1.8% among 340,000; note: nearly all actives have a fitted effect of over 55% in size
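Image-based DNA-content assay: after two days of treatment, nuclei were labelled with the DNA dye Hoechst and imaged, and hits were compounds raising the count of nuclei showing high fluorescence intensity.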
HT1080NT lethal: kills 2HG-producing HT-1080-NT fibrosarcoma cells; HT-1080-NT fibrosarcoma viability, CellTiter-Glo ATP luminescence, 48 h; Potency, µM (doses to about 46.1 µM), usual class: cytotoxic; hit rate 1.6% among 360,000; AID 686970;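 note: NT is the 2HG producing partner of a matched IDH1 knockdown line; nearly all actives have a fitted effect of over 55% in size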
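Compounds were tested in concentration-response format on HT-1080-NT cells for 48 hours at 37 degrees C. Cell viability came from CellTiter-Glo luminescence; curves were classified by r2, response magnitude and activity.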
KB-3-1 cytotox: kills parental KB-3-1 adenocarcinoma cells. KB-3-1 viability, CellTiter-Glo ATP luminescence, 72 h. Potency, µM (titrated, usually from 46.1 µM), most hits filed as cytotoxic. hit rate 1.4% among 400,000. AID 1347075; note: nearly all actives have a fitted effect of over 60% in size
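Parental KB-3-1 adenocarcinoma cells in phenol-red-free DMEM with 10% FBS were pin-treated with compounds at several concentrations, incubated 72 h at 37 °C, and viability read by CellTiter-Glo luminescence; concentration-effect curves were fitted after normalization.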
KB-V1 cytotox: KB-V1 MDR subline cytotoxicity; KB-V1 MDR cells viability, CellTiter-Glo, 72 h; Potency, µM (top dose mostly 46.1 µM), actives largely listed as cytotoxic; hit rate 3.4% among 400,000; note: nearly all actives have a fitted effect of over 60% in size
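KB-V1 MDR subline cells in DMEM (phenol-red free, 10% FBS) exposed to compounds in qHTS concentration series for 72 h at 37 degrees C. Viability read by CellTiter-Glo luminescence; concentration-effect curves fitted after normalization and correction.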
MCF10A rerep: inducers of DNA re-replication in MCF 10A breast cells; MCF 10A DNA re-replication, Hoechst nuclear intensity, 48 h; Potency, µM (top dose mostly 46.1 µM), hits mostly activators; hit rate 2.9% among 350,000; note: nearly all actives have a fitted effect of over 50% in size
HT1080 IDH1KD tx: toxicity to HT-1080 IDH1 knockdown cells (counter line); Potency, µM (highest dose often 46.1 µM), most hits filed as cytotoxic; AID 686971; hit rate 2% among 360,000; HT-1080 IDH1 knockdown viability, ATP luminescence, 48 h
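CellTiter-Glo luminescence after 48 h compound exposure at 37 degrees C of IDH1-knockdown HT-1080 cells in 5% FBS RPMI. %Activity scaled between DMSO wells and cell-free media wells, with curves fitted and assigned curve classes.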
Hits are given with their value; [ ] = dose if it differs, or a comment. Calls come from the whole dose curve; as a rule, active = well fitted curve in the direction sought with a large enough effect; inconclusive = small, poorly fitted or top-dose-only effect, or another doubt; inactive = no such curve, though single readings can be large; an effect the other way counts as inactive or inconclusive.

Cc1nn(-c2ccccc2)c2c1CC1(C(=O)N(C)C(=O)N(C)C1=O)C1CCCCN21 (configuration not stated) was read as SW480 rerep inactive[9.22 µM], HT1080NT lethal inactive, KB-3-1 cytotox inactive, KB-V1 cytotox inactive, MCF10A rerep inactive and HT1080 IDH1KD tx inactive.
Screening O=C1[C@H]2[C@@H](C3CC3)N3C(=O)CN(CC4CC4)C(=O)[C@@]3(Cc3ccccc3)[C@H]2C(=O)N1c1ccccc1 returned SW480 rerep inactive, HT1080NT lethal inactive, KB-3-1 cytotox inactive, KB-V1 cytotox inactive, MCF10A rerep inactive and HT1080 IDH1KD tx inactive.
Screening O=C(NCc1cccnc1)C(Cl)(Cl)Cl returned SW480 rerep inactive, HT1080NT lethal inactive, KB-3-1 cytotox inactive, KB-V1 cytotox inactive, MCF10A rerep inactive and HT1080 IDH1KD tx inactive.
For CCS(=O)(=O)N1Cc2cc(C(=O)N(C)C)nc(-c3cccc(-c4ccc(F)cc4)c3)c2[C@@H]1CCO the results were HT1080NT lethal inactive, KB-3-1 cytotox inactive, KB-V1 cytotox inactive and HT1080 IDH1KD tx inactive.
`CCOC(=O)[C@]12Cc3c(cc(OC)c(OC)c3OC)[C@H]1N(C(C)C)C(=O)c1ccccc12` gave HT1080NT lethal inconclusive, KB-3-1 cytotox 13µM, KB-V1 cytotox 8.2µM and HT1080 IDH1KD tx 6.5µM.
`COc1ccc(CN(C)S(=O)(=O)c2nnc(NC(=O)c3ccccc3Br)s2)cc1` gave SW480 rerep inconclusive, HT1080NT lethal inactive, KB-3-1 cytotox inactive, KB-V1 cytotox inactive, MCF10A rerep inconclusive and HT1080 IDH1KD tx inactive.
Screening CC(=O)OCC(=O)[C@@H]1CC[C@H]2[C@H]3CC[C@H]4C[C@@H](O)CC[C@]4(C)[C@@H]3C(=O)C[C@@]12C returned SW480 rerep inactive and MCF10A rerep inactive.
Screening O=c1[nH]c(=O)n(Cl)c(=O)n1Cl returned SW480 rerep inactive and MCF10A rerep inactive.
`CCOC(=O)c1c(-n2c(C)cc(/C=C3/C(=O)NC(=O)N(CC)C3=O)c2C)sc2c1CCCC2` gave SW480 rerep inactive, HT1080NT lethal inactive, KB-3-1 cytotox inactive, KB-V1 cytotox inconclusive, MCF10A rerep inactive and HT1080 IDH1KD tx inactive.
O=C(O)c1cc[c]([Hg][Cl])cc1 was read as SW480 rerep inactive, HT1080NT lethal 16µM, KB-3-1 cytotox inactive, KB-V1 cytotox inactive, MCF10A rerep inactive and HT1080 IDH1KD tx 18µM.
`CCc1ccc(-n2nc(C)c3c2NC(=O)CSC3c2ccc(C(=O)OC)cc2)cc1` (configuration not stated) gave KB-3-1 cytotox inactive and KB-V1 cytotox inactive.
Screening O=Nc1c(O)c2ccccc2c2ccccc12 returned SW480 rerep 1.8µM, HT1080NT lethal 6.5µM, KB-3-1 cytotox 4.6µM, KB-V1 cytotox 16µM, MCF10A rerep 6.5µM and HT1080 IDH1KD tx 2.9µM.
`O=c1[nH]c(O)c(/C=C2\C=Nc3ccc(OCc4ccccc4)cc32)c(=O)[nH]1` gave SW480 rerep 21µM, HT1080NT lethal inactive, KB-3-1 cytotox inactive, KB-V1 cytotox inactive, MCF10A rerep inconclusive and HT1080 IDH1KD tx inactive.
`O=C1NCN(c2ccccc2)C12CCN(C(c1cccs1)c1nnnn1C1CCCC1)CC2` (configuration not stated) gave HT1080NT lethal inactive, KB-3-1 cytotox inactive, KB-V1 cytotox inactive and HT1080 IDH1KD tx inactive.
For CN(C)c1ncc(C2=C(Cl)C(=O)C(N3CCCC3)=C(Cl)C2=O)s1 the results were SW480 rerep 9.2µM, HT1080NT lethal inconclusive, KB-3-1 cytotox inactive, KB-V1 cytotox inactive, MCF10A rerep inconclusive and HT1080 IDH1KD tx 8.9µM.
COc1ccc(-n2nnnc2C(c2ccccc2OC(F)(F)F)N2CCC3(CC2)C(=O)NCN3c2ccccc2)cc1 (configuration not stated) was read as HT1080NT lethal inconclusive, KB-3-1 cytotox inconclusive, KB-V1 cytotox inconclusive and HT1080 IDH1KD tx 16µM.
CCOC(=O)[C@]12Cc3cc(C)ccc3[C@H]1N(C(C)C)C(=O)c1ccccc12 was read as HT1080NT lethal 12µM, KB-3-1 cytotox 4.1µM, KB-V1 cytotox inactive and HT1080 IDH1KD tx 26µM.
Screening CCOC(=O)[C@]12Cc3c(cc(OC)c(OC)c3OC)[C@H]1N(C)C(=O)c1cc(OC)ccc12 returned HT1080NT lethal 15µM, KB-3-1 cytotox 2.9µM, KB-V1 cytotox 3.7µM and HT1080 IDH1KD tx inconclusive.
CCOC(=O)[C@]12Cc3cc(C)ccc3[C@H]1N(Cc1ccccc1)C(=O)c1cc(F)c(F)cc12 was read as HT1080NT lethal inconclusive, KB-3-1 cytotox 3.3µM, KB-V1 cytotox inactive and HT1080 IDH1KD tx inconclusive.
COC(=O)C1=C(C(=O)OC)C2c3ccccc3C1c1ccccc12 was read as SW480 rerep inactive, HT1080NT lethal inactive, KB-3-1 cytotox inactive, KB-V1 cytotox 15µM, MCF10A rerep inactive and HT1080 IDH1KD tx inactive.
For CCc1nc2ccc(Br)cc2c(=O)n1-c1ccccc1C(F)(F)F the results were SW480 rerep inactive, HT1080NT lethal inactive, KB-3-1 cytotox inactive, KB-V1 cytotox inactive, MCF10A rerep inactive and HT1080 IDH1KD tx inactive.
CC(C)C(=O)Nc1ccc(C(=O)NCc2cccnc2)cc1 was read as SW480 rerep 0.52µM, HT1080NT lethal inconclusive, KB-3-1 cytotox inactive, KB-V1 cytotox inactive, MCF10A rerep inactive and HT1080 IDH1KD tx 23µM.
For CCOP(=O)(OCC)OCC the results were SW480 rerep inactive, HT1080NT lethal inactive, KB-3-1 cytotox inactive, KB-V1 cytotox inactive, MCF10A rerep inactive and HT1080 IDH1KD tx inactive.
Screening O=[N+]([O-])c1ccc(N2CCNCC2)cc1NCc1ccco1 returned SW480 rerep inactive, HT1080NT lethal inactive, KB-3-1 cytotox inactive, KB-V1 cytotox inactive, MCF10A rerep inactive and HT1080 IDH1KD tx inactive.
For Cc1cccc(Cn2cccc(C(=O)Nc3nc4ccccc4s3)c2=O)c1 the results were KB-3-1 cytotox inactive and KB-V1 cytotox inactive.
`CCC(=O)Nc1ccc(C(=O)OCc2ccccc2Cl)cc1` gave SW480 rerep inactive, HT1080NT lethal inactive, KB-3-1 cytotox inactive, KB-V1 cytotox 15µM, MCF10A rerep inconclusive and HT1080 IDH1KD tx inactive.
OC(c1ccccc1)(c1ccc(Cl)cc1)C1CN2CCC1CC2 (configuration not stated) was read as SW480 rerep inconclusive, HT1080NT lethal inconclusive, KB-3-1 cytotox inconclusive, KB-V1 cytotox inconclusive, MCF10A rerep inconclusive and HT1080 IDH1KD tx 16µM.
